Potency and outcome data for 20 compounds are collected here from PubChem BioAssay (NCATS).

Assay [1] can be described thus: Cell Viability - LYMP2-001 (AID 921). Also: nearly all actives have a fitted effect of over 70% in size. Also: potency is read from the fitted curve at half-maximal effect. The essentials:
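Cellular ATP loss read by luciferase luminescence after 24 h compound exposure at 37 C in complete medium. LYMP2-001 lymphoblastoid cells, 2500/well; qHTS concentration-response data fitted with Hill equation for AC50.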

The nature of assay [2]: MultiTox-Fluor Cytotoxicity Assay - LYMP1-001 - Dead Cells (AID 946). Also: potency is read from the fitted curve at half-maximal effect. The essentials:
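LYMP1-001 lymphoblastoid cells (2500/well) treated 16 h at 37 C. Dead-cell protease cleavage of bis-AAF-R110 read at Ex/Em 485/520. Normalized to DMSO and 15 uM tetraoctylammonium bromide; AC50 from Hill fits.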

The nature of assay [3]: MultiTox-Fluor Cytotoxicity Assay - LYMP1-001 - Live Cells (AID 947).
A short description of assay [4]: Cell Viability - LYMP1-002 - Assay at 16 hr (AID 948). Also: potency is read from the fitted curve at half-maximal effect. The essentials:
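ATP luminescence (CellTiter-Glo) was measured after 16 hr compound exposure at 37 C of 2500 lymphoblastoid LYMP1-002 cells per well. Concentration-response curves were fitted with the Hill equation to give AC50.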

Assay [5] is described as follows: MultiTox-Fluor Cytotoxicity Assay - LYMP1-002 - Live Cells (AID 955). Also: potency is read from the fitted curve at half-maximal effect. An outline of the steps: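 Read-out is live-cell protease activity (cell-permeant GF-AFC substrate, fluorescence Ex/Em=405/510), where a decrease indicates acute toxicity. Human lymphoblastoid cells were treated 16 hours at 37 C in a concentration series, and AC50 values came from standard Hill modelling.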

Assay [6] is described as follows: MultiTox-Fluor Cytotoxicity Assay - LYMP1-002 - Dead Cells (AID 960). Also: nearly all actives have a fitted effect of over 60% in size. The essentials: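 LYMP1-002 cells 2500/well; 5 hr 37 C pre-incubation; compound 16 hr 37 C; MultiTox-Fluor reagent 60 min RT; dead-cell fluor Ex/Em 485/520. Norm. to DMSO (0%) vs 15 uM tetraoctylammonium bromide (100%); Hill AC50.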
A short description of assay [7]: MultiTox-Fluor Cytotoxicity Assay - LYMP1-003 - Dead Cells (AID 961). Also: nearly all actives have a fitted effect of over 70% in size. Also: potency is read from the fitted curve at half-maximal effect. The essentials: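 LYMP1-003 human lymphoblastoid cells (2500/well) exposed to compound 16 h at 37 C in complete medium; dead-cell protease read with bis-AAF-R110 fluorescence (Ex/Em 485/520) after 60 min at room temperature. Normalized to DMSO and 15 uM tetraoctylammonium bromide; AC50 from Hill fit.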

Assay [8] is described as follows: MultiTox-Fluor Cytotoxicity Assay - LYMP1-003 - Live Cells (AID 962). Also: potency is read from the fitted curve at half-maximal effect. An outline of the steps: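 qHTS, 1536-well; 2500 cells/well LYMP1-003; 5 hr 37 C settle; cpd 16 hr 37 C; MultiTox-Fluor reagent 60 min RT; live-cell protease fluor. 405/510; Hill-fit AC50; tetraoctylammonium bromide pos. ctrl.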
Assay [9] can be described thus: Cell Viability - LYMP1-003 - Assay at 24 hr (AID 963). Also: potency is read from the fitted curve at half-maximal effect. An outline of the steps:
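Cells seeded at 2500/well, 5 hr at 37 C; compounds added; 24 hr at 37 C; CellTiter-Glo added, 30 min room temperature; luminescence read. Decrease in ATP taken as cytotoxicity, AC50 from Hill modelling.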

The nature of assay [10]: Cell Viability - LYMP1-003 - Assay at 40 hr (AID 964). Also: nearly all actives have a fitted effect of over 60% in size. Also: potency is read from the fitted curve at half-maximal effect. The essentials:
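Cells were seeded at 2500 per well and incubated 5 hr at 37 C. Compounds were added across a concentration series and left 40 hr at 37 C. CellTiter-Glo was added for 30 min at room temperature before luminescence reading.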

A short description of assay [11]: Confirmation and Secondary Assay for Modulators of Hemoglobin Beta Chain Splicing at IVS2 705 locus (AID 930).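 Also: HeLa cells stably expressing the EGFP-705 splicing reporter; GFP fluorescence per well restored by corrected splicing of the IVS2-705 intron in EGFP; series mostly up to about 46 µM.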 An outline of the steps: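 Splice-correction reporter: EGFP cDNA split by beta-globin intron 2 bearing the 705 mutation, stably in HeLa. Compound incubation 2 days, 37C; fluorescent objects 5-250 µm summed per well.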
Assay [12] can be described thus: qHTS Assay for Identification of Small Molecule Agonists for NFkB Signaling Pathway (AID 928; calls by dose curve). To be noted: NFkB beta-lactamase reporter cells, blue/green ratio. The essentials:
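ME-180 NFkB-bla cells carry a beta-lactamase reporter under an NFkB response element. Compound plus 10 pM TNF alpha (final) was applied for 5 hrs at 37 C. After 2 hrs with LiveBLAzer substrate, 460/530 nm emission was read at 405 nm excitation.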
For orientation: Quantitative high-throughput screening tests each substance at several concentrations.

Assay [13] concerns the target Pyruvate kinase (Leishmania mexicana) (UniProt Q27686). The assay can be described thus: qHTS Validation Assay for Inhibitors of Leishmania Mexicana Pyruvate Kinase (AID 945). An outline of the steps:
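The enzyme is a highly purified E451W mutant of LmPYK used at 0.2 nM. It converts 0.5 mM PEP and 0.1 mM ADP over 1 h at room temperature; product ATP is quantified by luciferase luminescence relative to DMSO controls.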

In assay [14] the target is Pyruvate kinase PKM (Homo sapiens) (UniProt P14618). The assay can be described thus: qHTS Assay for Activators of Human Muscle Pyruvate Kinase (AID 954; active = well fitted curve in the direction sought with a large enough effect, not every such curve was filed as active). The essentials:
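Purified human PKM2 (0.1 nM) with 0.5 mM PEP (Km) and 0.1 mM ADP in 50 mM imidazole pH 7.2, KCl, MgCl2, 1 h at room temperature; ATP formed read by coupled luciferase luminescence. Normalized to no-enzyme/110 uM thiadiazolimine inhibition; 0.3 nM enzyme column for activation.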

Inconclusive results are not listed. Activity calls are given as the source filed them. Unless noted, calls follow the shape of the dose curve; as a rule, active = well fitted curve in the direction sought with a large enough effect; inconclusive = small, poorly fitted or top-dose-only effect, or another doubt; inactive = no such curve, though single readings can be large; an effect the other way counts as inactive or inconclusive.

Sequence of Pyruvate kinase PKM (Homo sapiens) (P14618 whole entry, looked up): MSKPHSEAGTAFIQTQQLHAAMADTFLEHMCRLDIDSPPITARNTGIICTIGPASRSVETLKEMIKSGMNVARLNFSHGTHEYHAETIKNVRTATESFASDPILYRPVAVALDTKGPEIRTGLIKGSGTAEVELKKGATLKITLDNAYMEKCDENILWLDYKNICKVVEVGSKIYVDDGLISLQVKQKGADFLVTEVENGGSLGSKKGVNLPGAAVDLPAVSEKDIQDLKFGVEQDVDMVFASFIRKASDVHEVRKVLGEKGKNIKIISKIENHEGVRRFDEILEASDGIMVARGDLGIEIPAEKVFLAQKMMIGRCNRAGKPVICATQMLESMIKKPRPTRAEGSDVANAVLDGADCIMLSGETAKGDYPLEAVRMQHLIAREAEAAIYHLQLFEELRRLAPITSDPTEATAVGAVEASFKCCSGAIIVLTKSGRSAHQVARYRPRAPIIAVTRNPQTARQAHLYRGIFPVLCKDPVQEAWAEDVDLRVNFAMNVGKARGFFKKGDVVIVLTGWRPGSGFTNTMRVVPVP
Sequence of Pyruvate kinase (Leishmania mexicana) (Q27686 2-499 E452W): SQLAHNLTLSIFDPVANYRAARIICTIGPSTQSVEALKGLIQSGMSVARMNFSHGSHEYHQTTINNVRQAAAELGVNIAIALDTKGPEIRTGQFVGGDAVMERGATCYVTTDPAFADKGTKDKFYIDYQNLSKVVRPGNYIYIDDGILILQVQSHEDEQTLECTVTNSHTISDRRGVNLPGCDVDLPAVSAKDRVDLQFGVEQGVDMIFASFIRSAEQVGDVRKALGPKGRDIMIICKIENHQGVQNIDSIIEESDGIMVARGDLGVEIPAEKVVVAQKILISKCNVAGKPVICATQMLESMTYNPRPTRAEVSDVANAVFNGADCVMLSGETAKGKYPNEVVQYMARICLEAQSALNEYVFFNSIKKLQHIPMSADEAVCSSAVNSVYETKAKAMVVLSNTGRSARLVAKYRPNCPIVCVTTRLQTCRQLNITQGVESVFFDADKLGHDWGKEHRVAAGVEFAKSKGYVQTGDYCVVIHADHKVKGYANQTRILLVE

Turning to `Nc1ccc(O)c(C(=O)O)c1`, the Potency entry in assay [1], in assay [2], in assay [3], in assay [4], in assay [5] and in assay [6] was “inactive” throughout. In addition, the Potency result in assay [7], in assay [8], in assay [9] and in assay [10] was “inactive” each time.

In the case of `O=C(/C=C/c1ccc(O)cc1)c1ccc(O)cc1O`, the compound was classed as inactive in [11].

Regarding `CN1CCC[C@H]1c1cccnc1`, the Potency entry in assay [1], in [2], in assay [3], in [4], in assay [5] and in assay [6] was “inactive” throughout. Further, the Potency entry in assay [7], in [8], in assay [9] and in assay [10] was “inactive” in each case.

With `CN1CCc2cccc3c2C1Cc1ccc(O)c(O)c1-3` (stereo not given), the result in assay [11] was inactive.

With `Nc1ccc(C(=O)O)c(O)c1`, the outcome in [11] was inactive.

For the compound `CCCCC1C(=O)N(c2ccccc2)N(c2ccc(O)cc2)C1=O` (stereo not given), the compound was classed as inactive in assay [11].

On to `COc1cccc(OC)c1OCCNCC1COc2ccccc2O1` (stereo not given), for which the compound was called inactive in [11].

On to `COc1cc2c(CCNC(C)=O)c[nH]c2cc1Cl`, for which the Potency in [12] is 3.16 µM (active). For the same compound, the Potency result in assay [13] is “inactive”. Besides, in [14], the compound was called inactive.

On to `Nc1nc(Cl)nc2c1ncn2[C@@H]1O[C@H](CO)[C@@H](O)[C@H]1O`, for which the compound was classed as inactive in [11].

With `CCCCCCOc1ccccc1C(N)=O`, the outcome in assay [11] was inactive.

`COc1cc(/C=C/C(=O)CC(=O)/C=C/c2ccc(O)c(OC)c2)ccc1O`: the Potency in [1] was 20 µM (active); in assay [2], 50.1 µM (active); in assay [4], 50.1 µM (active); in assay [7], 50.1 µM (active); in assay [9] it was 50.1 µM (active); in assay [10] it was 39.8 µM (active). In addition, the Potency result in assay [3] and in assay [8] was “inactive” each time.

Turning to `O=c1cc(-c2ccccc2)oc2c(O)c(O)ccc12`, the compound was classed as inactive in [11].

In the case of `Cc1ccc(C(=O)c2ccc(CC(=O)O)n2C)cc1`, the outcome in assay [11] was inactive.

Regarding `Nc1nc2ccc([N+](=O)[O-])cc2s1`, the Potency result in assay [1], in [2], in [3], in [4], in assay [5] and in assay [6] was “inactive” in each case. Also, the Potency entry in [7], in assay [8], in assay [9] and in [10] was “inactive” in each case.

For the compound `CN(C)CCC(c1ccc(Cl)cc1)c1ccccn1` (stereo not given), the Potency entry in assay [1], in assay [2], in assay [4], in assay [5], in [6] and in assay [7] was “inactive” in each case. Further, the Potency entry in assay [8], in assay [9] and in [10] was “inactive” in each case.

Regarding `CC1(C)S[C@@H]2[C@H](NC(=O)[C@H](N)c3ccccc3)C(=O)N2[C@H]1C(=O)O`, the Potency entry in [1], in assay [2], in assay [3], in assay [4], in assay [5] and in assay [6] was “inactive” each time. The Potency result in assay [7], in assay [8], in assay [9] and in assay [10] was “inactive” each time.

As to `C#C[C@]1(O)CC[C@H]2[C@@H]3CCc4cc(O)ccc4[C@H]3CC[C@@]21C`, the Potency result in assay [1], in assay [3], in assay [4], in [5], in assay [8] and in assay [9] was “inactive” throughout.

For `Cc1c(N)c(=O)n(-c2ccccc2)n1C`, the call in assay [11] was inactive.

Turning to `N=C1N=C(N)c2cc3ccccc3cc21`, the Potency in assay [1] was 39.8 µM (active); in [2] it was 39.8 µM (active); in [4] it was 39.8 µM (active); in [5], 25.1 µM (active); in assay [7], 39.8 µM (active); in assay [8] it was 50.1 µM (active). In addition, the results for the Potency in [9] and in [10] were 50.1 µM (active) and 39.8 µM (active), respectively.

On to `Cc1c(Nc2ncccc2C(=O)O)cccc1C(F)(F)F`, for which the compound was called inactive in assay [11].
